# Results published in paper PMC7862700, “An all-to-all approach to the identification of sequence-specific readers for epigenetic DNA modifications on cytosine”.
# Columns and labels:
# Experiment in all cases: DAPPL (digital affinity profiling via proximity ligation, sequencing); 10 mM Tris-HCl pH 7.5, 50 mM NaCl, 1 mM DTT, 4% glycerol, room temperature, 30 min; GST-TFs on glutathione beads, 16-mer random dsDNA library, 0.1% formaldehyde crosslink after washing; high values mean tight binding
# Conditions in all cases: protein: recombinant; tags: N-terminal GST; dsDNA, one strand shown
# [1] = biological target: T1, FLI1 (Homo sapiens, UniProt Q01543 1-452)
# T1 sequence: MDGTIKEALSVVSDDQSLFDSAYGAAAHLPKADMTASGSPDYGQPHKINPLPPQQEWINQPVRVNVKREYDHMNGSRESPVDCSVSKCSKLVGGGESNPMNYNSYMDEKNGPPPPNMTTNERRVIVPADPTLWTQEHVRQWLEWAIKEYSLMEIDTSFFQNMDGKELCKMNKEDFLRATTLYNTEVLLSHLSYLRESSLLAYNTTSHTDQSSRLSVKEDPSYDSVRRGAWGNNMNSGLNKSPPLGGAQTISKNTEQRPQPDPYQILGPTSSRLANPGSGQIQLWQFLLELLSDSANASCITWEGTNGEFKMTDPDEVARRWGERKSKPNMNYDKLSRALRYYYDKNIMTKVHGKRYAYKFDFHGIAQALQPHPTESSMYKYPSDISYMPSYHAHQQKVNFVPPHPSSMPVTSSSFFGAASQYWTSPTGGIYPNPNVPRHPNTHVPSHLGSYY
# Method in brief: (§1)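 Binding signal is defined as a hexamer's read frequency for one factor over its frequency for the tag-only sample. To obtain reads, GST-fused human transcription factors were expressed in yeast, captured on glutathione beads, barcoded with DNA and pooled with that sample. Pools met 200 nmole of a 16-mer random double-stranded DNA library in Tris/NaCl/DTT/glycerol buffer for 30 min at room temperature before washing, 0.1% formaldehyde crosslinking, proximity ligation (BsaI/T4 ligase, 1 h, 37 °C), PCR and Illumina NextSeq500 sequencing.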
# [2] = biological target: T2, ELK1 (Homo sapiens, UniProt P19419 1-428)
# T2 sequence: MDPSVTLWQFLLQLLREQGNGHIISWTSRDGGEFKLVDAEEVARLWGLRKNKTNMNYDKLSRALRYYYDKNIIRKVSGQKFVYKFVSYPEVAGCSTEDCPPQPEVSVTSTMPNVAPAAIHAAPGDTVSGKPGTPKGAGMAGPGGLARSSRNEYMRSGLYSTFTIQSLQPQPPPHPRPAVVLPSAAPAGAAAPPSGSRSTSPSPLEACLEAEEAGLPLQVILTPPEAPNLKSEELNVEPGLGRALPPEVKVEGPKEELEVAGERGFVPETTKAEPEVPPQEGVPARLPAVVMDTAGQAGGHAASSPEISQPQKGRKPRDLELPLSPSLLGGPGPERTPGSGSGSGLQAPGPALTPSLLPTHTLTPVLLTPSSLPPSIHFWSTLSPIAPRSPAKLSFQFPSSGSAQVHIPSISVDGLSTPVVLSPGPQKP
# Method in brief: as §1
# [3] = biological target: T3, GABPA (Homo sapiens, UniProt Q06546 1-454)
# T3 sequence: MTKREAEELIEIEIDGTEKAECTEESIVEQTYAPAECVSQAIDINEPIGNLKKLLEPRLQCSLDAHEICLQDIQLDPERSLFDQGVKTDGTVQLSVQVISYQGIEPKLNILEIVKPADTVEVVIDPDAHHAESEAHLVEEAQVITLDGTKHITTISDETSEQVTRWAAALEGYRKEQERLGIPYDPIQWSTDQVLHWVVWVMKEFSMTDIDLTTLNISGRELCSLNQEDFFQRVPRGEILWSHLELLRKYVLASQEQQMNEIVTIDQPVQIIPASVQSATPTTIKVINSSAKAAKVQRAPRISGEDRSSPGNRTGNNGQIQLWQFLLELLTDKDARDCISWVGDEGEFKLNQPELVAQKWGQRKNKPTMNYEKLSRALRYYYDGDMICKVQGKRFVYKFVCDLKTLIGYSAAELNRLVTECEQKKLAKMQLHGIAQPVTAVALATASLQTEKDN
# Method in brief: as §1
# [4] = biological target: ELF1 (Homo sapiens, UniProt P32519 1-619)
# Method in brief: as §1
# [5] = biological target: T4, EHF (Homo sapiens, UniProt Q9NZC4 1-300)
# T4 sequence: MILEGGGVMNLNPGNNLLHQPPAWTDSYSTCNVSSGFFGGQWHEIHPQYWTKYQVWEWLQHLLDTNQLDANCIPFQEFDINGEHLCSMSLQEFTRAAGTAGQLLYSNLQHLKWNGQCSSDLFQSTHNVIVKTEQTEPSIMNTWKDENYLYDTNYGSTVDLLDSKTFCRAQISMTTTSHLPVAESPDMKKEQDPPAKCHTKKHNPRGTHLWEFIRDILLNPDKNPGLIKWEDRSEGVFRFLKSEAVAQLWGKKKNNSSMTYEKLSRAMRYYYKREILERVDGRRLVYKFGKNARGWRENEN
# Method in brief: as §1
# [6] = biological target: SPI1 (Homo sapiens, UniProt P17947 1-270)
# Method in brief: as §1
# [7] = biological target: T5, ELK3 (Homo sapiens, UniProt P41970 1-407)
# T5 sequence: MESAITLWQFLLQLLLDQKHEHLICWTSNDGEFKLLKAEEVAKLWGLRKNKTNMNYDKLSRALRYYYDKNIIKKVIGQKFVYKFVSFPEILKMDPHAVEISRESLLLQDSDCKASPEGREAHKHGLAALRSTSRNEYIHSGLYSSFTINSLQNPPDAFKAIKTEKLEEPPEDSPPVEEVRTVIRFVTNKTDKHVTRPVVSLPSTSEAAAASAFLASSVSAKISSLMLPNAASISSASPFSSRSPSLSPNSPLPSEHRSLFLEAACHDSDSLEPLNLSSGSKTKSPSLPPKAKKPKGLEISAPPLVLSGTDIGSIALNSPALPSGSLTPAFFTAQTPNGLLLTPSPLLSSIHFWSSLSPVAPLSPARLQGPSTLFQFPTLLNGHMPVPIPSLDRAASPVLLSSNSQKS
# Method in brief: as §1
# [8] = biological target: T6, ELF3 (Homo sapiens, UniProt P78545 1-371)
# T6 sequence: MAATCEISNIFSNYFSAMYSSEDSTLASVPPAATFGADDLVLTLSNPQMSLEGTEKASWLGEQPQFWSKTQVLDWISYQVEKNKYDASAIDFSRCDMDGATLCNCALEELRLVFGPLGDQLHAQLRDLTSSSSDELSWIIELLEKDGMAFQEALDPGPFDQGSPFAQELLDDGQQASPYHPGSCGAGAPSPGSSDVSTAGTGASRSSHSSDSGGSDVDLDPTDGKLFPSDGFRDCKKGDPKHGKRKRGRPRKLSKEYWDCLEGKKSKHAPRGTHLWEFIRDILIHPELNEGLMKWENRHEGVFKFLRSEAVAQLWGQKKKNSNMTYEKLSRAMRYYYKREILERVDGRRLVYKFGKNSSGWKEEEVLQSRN
# Method in brief: as §1
# [9] = biological target: T7, ERF (Homo sapiens, UniProt P50548 1-548)
# T7 sequence: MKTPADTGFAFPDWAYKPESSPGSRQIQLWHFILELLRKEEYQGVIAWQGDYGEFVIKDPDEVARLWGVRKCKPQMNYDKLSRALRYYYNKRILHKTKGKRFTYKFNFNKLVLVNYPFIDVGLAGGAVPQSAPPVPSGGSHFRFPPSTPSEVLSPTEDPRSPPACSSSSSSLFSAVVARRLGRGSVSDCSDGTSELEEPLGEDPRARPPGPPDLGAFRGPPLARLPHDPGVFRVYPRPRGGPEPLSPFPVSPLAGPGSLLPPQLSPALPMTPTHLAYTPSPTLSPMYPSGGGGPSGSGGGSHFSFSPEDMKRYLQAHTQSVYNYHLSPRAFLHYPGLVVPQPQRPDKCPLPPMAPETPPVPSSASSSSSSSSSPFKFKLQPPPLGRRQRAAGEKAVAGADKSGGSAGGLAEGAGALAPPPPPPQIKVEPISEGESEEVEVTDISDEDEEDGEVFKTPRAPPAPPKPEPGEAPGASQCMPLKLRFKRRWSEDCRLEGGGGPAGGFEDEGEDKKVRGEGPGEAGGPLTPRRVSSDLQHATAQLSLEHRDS
# Method in brief: as §1
# [10] = biological target: T8, ETV3L (Homo sapiens, UniProt Q6ZN32 1-361)
# T8 sequence: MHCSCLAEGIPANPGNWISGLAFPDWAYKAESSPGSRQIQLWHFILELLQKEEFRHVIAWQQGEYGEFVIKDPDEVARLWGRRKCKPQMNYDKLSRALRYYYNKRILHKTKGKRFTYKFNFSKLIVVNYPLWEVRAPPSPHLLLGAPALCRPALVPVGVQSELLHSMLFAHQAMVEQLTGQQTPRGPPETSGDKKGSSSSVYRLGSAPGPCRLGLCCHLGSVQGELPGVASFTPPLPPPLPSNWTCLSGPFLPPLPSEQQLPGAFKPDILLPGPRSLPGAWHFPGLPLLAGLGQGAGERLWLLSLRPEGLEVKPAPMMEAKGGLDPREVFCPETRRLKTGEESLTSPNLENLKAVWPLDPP
# Method in brief: as §1
# [11] = biological target: T9, SPDEF (Homo sapiens, UniProt O95238 1-335)
# T9 sequence: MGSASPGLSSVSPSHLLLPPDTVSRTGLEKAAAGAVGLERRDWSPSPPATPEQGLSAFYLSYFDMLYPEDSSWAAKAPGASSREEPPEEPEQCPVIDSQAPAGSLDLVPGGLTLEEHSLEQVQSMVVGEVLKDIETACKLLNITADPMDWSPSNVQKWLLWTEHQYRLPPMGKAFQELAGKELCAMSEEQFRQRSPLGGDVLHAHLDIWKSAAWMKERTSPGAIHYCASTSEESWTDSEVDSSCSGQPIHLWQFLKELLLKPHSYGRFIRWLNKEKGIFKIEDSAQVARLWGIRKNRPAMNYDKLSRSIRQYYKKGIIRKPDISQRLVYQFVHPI
# Method in brief: as §1
# [12] = biological target: T10, ETV7 (Homo sapiens, UniProt Q9Y603 1-341)
# T10 sequence: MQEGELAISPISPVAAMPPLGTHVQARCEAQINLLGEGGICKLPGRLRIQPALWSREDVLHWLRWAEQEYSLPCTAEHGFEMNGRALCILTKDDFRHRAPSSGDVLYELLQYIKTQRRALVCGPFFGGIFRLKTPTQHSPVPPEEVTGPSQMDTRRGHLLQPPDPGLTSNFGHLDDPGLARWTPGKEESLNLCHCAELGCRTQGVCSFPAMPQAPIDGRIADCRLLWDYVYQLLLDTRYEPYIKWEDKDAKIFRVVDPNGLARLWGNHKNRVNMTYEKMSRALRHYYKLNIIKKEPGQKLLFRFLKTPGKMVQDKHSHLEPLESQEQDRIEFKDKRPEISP
# Method in brief: as §1
# [13] = biological target: T11, ETV3 (Homo sapiens, UniProt P41162-2 1-143)
# T11 sequence: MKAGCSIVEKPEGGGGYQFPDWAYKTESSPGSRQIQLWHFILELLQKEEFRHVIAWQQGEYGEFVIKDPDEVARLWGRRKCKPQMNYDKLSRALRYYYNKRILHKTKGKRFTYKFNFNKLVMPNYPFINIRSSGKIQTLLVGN
# Method in brief: as §1
# [14] = biological target: ETV6 (Homo sapiens, UniProt P41212 1-452)
# Method in brief: as §1
# Chain of ETV6 (P41212 whole entry): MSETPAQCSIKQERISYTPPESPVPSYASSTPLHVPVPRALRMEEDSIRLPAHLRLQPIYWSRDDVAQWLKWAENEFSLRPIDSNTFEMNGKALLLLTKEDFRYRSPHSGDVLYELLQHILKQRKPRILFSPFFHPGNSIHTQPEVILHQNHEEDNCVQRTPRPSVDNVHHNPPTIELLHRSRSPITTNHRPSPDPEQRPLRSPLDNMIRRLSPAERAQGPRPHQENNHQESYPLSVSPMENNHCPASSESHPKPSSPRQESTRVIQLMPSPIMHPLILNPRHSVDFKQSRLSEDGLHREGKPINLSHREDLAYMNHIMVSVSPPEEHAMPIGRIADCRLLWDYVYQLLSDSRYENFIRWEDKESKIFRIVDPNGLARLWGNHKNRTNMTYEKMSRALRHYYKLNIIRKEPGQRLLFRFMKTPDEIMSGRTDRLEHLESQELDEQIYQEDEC
# Chain of ELF1 (P32519 whole entry): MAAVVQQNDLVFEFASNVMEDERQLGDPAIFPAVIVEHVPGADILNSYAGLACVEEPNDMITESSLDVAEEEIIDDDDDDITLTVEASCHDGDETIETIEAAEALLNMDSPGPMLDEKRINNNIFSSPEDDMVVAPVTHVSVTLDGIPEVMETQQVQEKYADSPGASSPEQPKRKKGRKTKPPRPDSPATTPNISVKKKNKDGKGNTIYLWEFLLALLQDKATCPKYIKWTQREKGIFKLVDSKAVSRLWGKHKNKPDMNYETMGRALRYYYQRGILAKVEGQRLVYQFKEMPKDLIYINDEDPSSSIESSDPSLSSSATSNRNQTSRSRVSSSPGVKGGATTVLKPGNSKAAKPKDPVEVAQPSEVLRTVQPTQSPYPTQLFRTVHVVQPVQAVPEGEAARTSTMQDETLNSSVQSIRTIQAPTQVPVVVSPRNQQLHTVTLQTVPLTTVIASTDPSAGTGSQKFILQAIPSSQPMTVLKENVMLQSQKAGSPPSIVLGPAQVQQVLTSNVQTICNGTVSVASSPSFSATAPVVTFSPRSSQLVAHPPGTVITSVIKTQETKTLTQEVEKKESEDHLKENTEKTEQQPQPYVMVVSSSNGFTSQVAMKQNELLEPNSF
Sequence,binding signal [1],binding signal [2],binding signal [3],binding signal [4],binding signal [5],binding signal [6],binding signal [7],binding signal [8],binding signal [9],binding signal [10],binding signal [11],binding signal [12],binding signal [13],binding signal [14]
CTGGTG,"1.01 fold enrichment (6-mer frequency, TF over GST control)","1.05 fold enrichment (6-mer frequency, TF over GST control)","1.01 fold enrichment (6-mer frequency, TF over GST control)","1.02 fold enrichment (6-mer frequency, TF over GST control)","1.09 fold enrichment (6-mer frequency, TF over GST control)","1.04 fold enrichment (6-mer frequency, TF over GST control)","1.15 fold enrichment (6-mer frequency, TF over GST control)","1.09 fold enrichment (6-mer frequency, TF over GST control)","1.05 fold enrichment (6-mer frequency, TF over GST control)","1.06 fold enrichment (6-mer frequency, TF over GST control)","1.01 fold enrichment (6-mer frequency, TF over GST control)","1.04 fold enrichment (6-mer frequency, TF over GST control)","1.03 fold enrichment (6-mer frequency, TF over GST control)","1.03 fold enrichment (6-mer frequency, TF over GST control)"
TGTTGG,"1.01 fold enrichment (6-mer frequency, TF over GST control)",,,,,,,,,,"1 fold enrichment (6-mer frequency, TF over GST control)",,,
